# Rows were chosen to be rich in hits. Some 3.1% of all compounds tested hit in one or more screens of this group.
# MEKK2 mut-MEK5 = MEK5 binding signal on mutant MEKK2 PB1, primary screen, biochemical, multiplex bead flow cytometry, Alexa488-MEK5. Alexa488-MEK5 binding to MEKK2 mutant. percent response, % at 10 µM. actives 0.35% (n = 290,000); in the data active means percent response above about 24%, passing the limit was not always enough
# UBC13 polyUb = UBC13 polyubiquitin chain formation inhibitors, primary screen, biochemical, TR-FRET, uHTS; actives 0.47% (n = 330,000); Ubiquitin-conjugating enzyme E2 N (Homo sapiens), P61088; inhibition, % at 20 µM; in the data active means inhibition above about 45%, passing the limit was not always enough
# MEKK3 PB1 HTS = modulators of MEKK3-MEK5 PB1 binding, primary screen, biochemical, wildtype MEKK3, multiplex bead flow cytometry, Alexa488-MEK5; Mitogen-activated protein kinase kinase kinase 3 (Homo sapiens), Q99759; bead-based flow cytometry, Alexa488-MEK5 binding to MEKK3; actives lie on both sides; 0 = blocked by unlabeled MEK5, 100 = vehicle; binding response (% of control), % at 10 µM; actives 1.4% (n = 290,000);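 active means binding response more than 3 SD above or below the average of its plate-row segment, actives on both sides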;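 further: Alexa488 bead fluorescence after subtracting the streptavidin-only scavenger bead signal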
# Target sequence (Q99759 whole entry, looked up): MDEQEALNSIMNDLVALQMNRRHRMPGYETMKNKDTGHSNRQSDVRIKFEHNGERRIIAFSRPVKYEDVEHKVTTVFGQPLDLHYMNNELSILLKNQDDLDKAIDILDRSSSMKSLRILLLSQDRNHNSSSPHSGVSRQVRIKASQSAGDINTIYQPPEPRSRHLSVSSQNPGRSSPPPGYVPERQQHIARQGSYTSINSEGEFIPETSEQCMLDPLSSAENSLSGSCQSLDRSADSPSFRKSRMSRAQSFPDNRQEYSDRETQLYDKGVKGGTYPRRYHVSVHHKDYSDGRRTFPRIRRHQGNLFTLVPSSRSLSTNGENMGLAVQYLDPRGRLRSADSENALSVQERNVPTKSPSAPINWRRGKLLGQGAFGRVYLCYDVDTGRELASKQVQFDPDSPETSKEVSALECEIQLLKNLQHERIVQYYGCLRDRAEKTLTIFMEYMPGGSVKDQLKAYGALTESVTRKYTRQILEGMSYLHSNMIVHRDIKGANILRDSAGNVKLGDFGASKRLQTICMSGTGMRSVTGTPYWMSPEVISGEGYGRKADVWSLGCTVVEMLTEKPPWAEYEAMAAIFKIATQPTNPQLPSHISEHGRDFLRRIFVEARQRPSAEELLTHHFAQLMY
# ATG4B inhibitor = ATG4B protease inhibitors, primary screen, biochemical, fluorescence, uHTS; ATG4B cleavage of LC3-PLA2, NBD-HPC fluorescence, 1 h; inhibition, % at 8.33 µM; actives 0.51% (n = 340,000); AID 504462, 2011; in the data active means inhibition above about 40%
# MEKK2 WT-MEK5 = modulators of MEK5 binding to wildtype MEKK2, primary screen, biochemical, multiplex bead flow cytometry, Alexa488-MEK5 | Mitogen-activated protein kinase kinase kinase 2 (Homo sapiens), Q9Y2U5 | Alexa488-MEK5 binding to MEKK2 WT; actives lie on both sides | binding response (% of control), % at 10 µM | actives 1.1% (n = 290,000) | AID 1531, 2009; in the data active means binding response below about 67% or above about 130%
# PREPL inhibitor = PREPL enzyme inhibitors, primary screen, biochemical, fluorescence polarization; Prolyl endopeptidase-like (Homo sapiens), Q4J6C6; recombinant PREPL, fluorescence polarization activity-based probe; inhibition, % at 5.96 µM; actives 0.68% (n = 320,000); in the data active means inhibition above about 43%
# MEKK2wt confirm = modulators of MEK5 binding to wildtype MEKK2, confirmation, biochemical, single concentration, multiplex bead flow cytometry; shares compounds with MEKK3 PB1 HTS; Alexa488-MEK5 binding to MEKK2 WT; actives lie on both sides; binding response (% of control), % at 10 µM; actives 2.4% (n = 5,900); in the data active means binding response below about 16% or above about 210%; inactive means in between
# MEKK2mut confirm = mutant MEKK2 PB1-MEK5 binding signal retest – biochemical, single concentration, multiplex bead flow cytometry, confirmation. shares compounds with MEKK3 PB1 HTS. Alexa488-MEK5 binding to MEKK2 mutant. percent response, % at 10 µM. actives 2% (n = 5,900). AID 1893, 2009; in the data active means percent response mostly above about 71%, no sharp cut-off; inactive means mostly below about 38%;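 further: higher means compound restores mutant binding toward wildtype level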
# MEKK3-MEK5 inh = MEKK3 wild-type PB1 binding to MEK5, inhibitors, confirmation, biochemical, bead multiplex flow cytometry, single concentration, wildtype | shares compounds with MEKK3 PB1 HTS | Alexa488-MEK5 binding to MEKK3; stronger effect = lower value | binding response (% of control), % at 10 µM | actives 1.8% (n = 5,900) | AID 1894, 2009;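 active means binding response below 72% of control, or above a set upper limit, though filed actives all read lower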
# Numbers stand for hits; n = inactive; x = no result shown; [ ] = dose if it differs, or a comment.
SMILES,MEKK2 mut-MEK5,UBC13 polyUb,MEKK3 PB1 HTS,ATG4B inhibitor,MEKK2 WT-MEK5,PREPL inhibitor,MEKK2wt confirm,MEKK2mut confirm,MEKK3-MEK5 inh
Cc1ccc2c(CC(=O)OCc3csc(C)n3)coc2c1,n,n,3.0[inhibitor],n,3.0[inhibitor],n,n,n,n
COC(=O)CCC(=O)OC1(C)C(=O)C2=CN(Cc3ccc(OC)cc3)C(c3ccc(OC)cc3)=CC2=C(Br)C1=O (stereo unspecified),n,n,n,n,x,n,x,x,x
COc1cc(OC)c(NC(=O)CN(C)S(=O)(=O)c2ccc(-c3ccc(=O)[nH]n3)s2)cc1Cl,n,n,n,n,n,n,x,x,x
CN(C)CCCN(C(=O)c1ccc(S(=O)(=O)N(C)C2CCCCC2)cc1)c1nc2ccc(F)cc2s1,28,n,n,n,163,n,n,n,n
Cc1nc(N)sc1-c1csc(Nc2ncccn2)n1,n,x,35[inhibitor],n,n,x,n,n,43
O=C(c1ccc([N+](=O)[O-])cc1)N(C1=NCCCCS1)c1ccccc1,n,n,79[inhibitor],n,n,n,n,n,n
CCc1cccc2cc3c(N)c(C(=O)Nc4ccc(S(=O)(=O)N5CCCC5)cc4)sc3nc12,n,x,154.0,n,n,n,n,n,n
Cc1ccccc1Cn1nnc(C(=O)Nc2ccc3c(c2)OCCO3)c1N,x,n,x,n,x,n,x,x,x
CCOC(=O)CN(c1ccccc1C)S(=O)(=O)c1ccc(Cl)cc1,n,n,n,n,n,n,x,x,x
c1ccc(CSc2nnc3ccc(-c4cccs4)nn23)nc1,197,n,n,n,n,n,n,n,n
Cc1ccccc1OCCn1cc(C(=S)N2CCN(C)CC2)c2ccccc21,n,n,n,n,n,59,x,x,x
CC(C)c1ccccc1NC(=O)COc1ccc2c(=O)c(Oc3ccc4ccccc4c3)coc2c1,n,n,184,x,n,n,n,n,n
COc1ccc(-c2cn3cccnc3n2)cc1NC(=O)c1cc(OC)c(OC)c(OC)c1,n,n,20[inhibitor],n,27[inhibitor],n,n,n,n
O=c1c(-c2c(O)cc(O)c3c(=O)cc(-c4ccc(O)cc4)oc23)c(-c2ccc(O)cc2)oc2cc(O)cc(O)c12,n,n,n,n,n,n,x,x,x
CCCc1cc(C(=O)NNC(=S)Nc2cccc(C)c2)cs1,n,n,129,n,n,n,n,n,n
Cc1ccc(OCC(O)CNS(=O)(=O)c2ccccc2C(=O)O)cc1 (stereo unspecified),n,n,71[inhibitor],n,n,n,n,n,n
Cc1ccc(-n2nnnc2SCC(=O)Nc2ccccc2N2CCCCC2)cc1C,n,n,n,n,n,n,x,x,x
COc1cc2ccccc2cc1C(=O)NC(=S)Nc1cc(C(=O)O)ccc1C,n,n,129,n,n,x,n,n,n
O=C(Nc1ccc2nc3n(c(=O)c2c1)CCCC3)c1cccc([N+](=O)[O-])c1,n,n,139,n,n,n,n,n,n
C#CCOCCOCCOCCNc1nc(N2CCN(C(=O)[C@H](Cc3ccc(O)cc3)n3cc([C@@H](N)C(C)CC)nn3)CC2)nc(N2CCN(C(=O)[C@H](CCCCN)n3cc([C@@H](N)CO)nn3)CC2)n1 (stereo partly specified),n,n,n,n,n,n,x,x,x
O=S(=O)(NC1CC2CCC1C2)c1ccc2c(c1)OCCO2 (stereo unspecified),n,n,2.0[inhibitor],n,3.0[inhibitor],n,n,n,n
CS(=O)(=O)N(Cc1ccc(Cl)cc1)c1ccc(C(=O)N2CCN(c3ccccc3)CC2)cc1,n,n,n,n,n,n,x,x,x
Clc1ccc(C2=NN(c3ccccc3)C(c3ccco3)C2)cc1 (stereo unspecified),n,n,n,n,n,n,x,x,x
Clc1ccccc1C1Nc2cccc3cccc(c23)N1,n,n,n,n,n,n,x,x,x
CCN(Cc1ccccc1)S(=O)(=O)c1ccc(C(=O)N(CCCN(C)C)c2nc3cc(OC)ccc3s2)cc1,x,n,x,n,x,n,x,x,x
SMILES,MEKK2 mut-MEK5,UBC13 polyUb,MEKK3 PB1 HTS,ATG4B inhibitor,MEKK2 WT-MEK5,PREPL inhibitor,MEKK2wt confirm,MEKK2mut confirm,MEKK3-MEK5 inh
COc1cccc(Nc2c3c(nc4c(-c5ccccc5)c(C)nn24)CCC3)c1,n,n,132.0,n,n,n,n,n,56.0
Cc1cccc(NC(=O)c2ccc(OCc3c(C)noc3C)cc2)n1,x,n,x,n,x,n,x,x,x
CN(C)CCCN(C(=O)c1ccc([N+](=O)[O-])s1)c1nc2cc3c(cc2s1)OCCO3,n,n,n,n,n,n,x,x,x
Cc1c(NC(=O)COC(=O)c2cccn2C)c(=O)n(-c2ccccc2)n1C,x,n,x,n,x,n,x,x,x
CCN(CC)c1ccc(NC(=O)CSc2nc3nc(C)cc(C)c3c(=O)[nH]2)cc1,x,n,x,n,x,n,x,x,x
Cc1cc(OCc2cc(C(=O)NCCN3CCCCC3CO)no2)cc(C)c1Cl (stereo unspecified),n,n,n,n,136.0,n,n,n,n
O=[N+]([O-])c1cc2c(cc1CN1CCN(CCOCCO)CC1)OCO2,n,n,n,n,149,n,n,n,n
O=C(CCN1C(=O)c2cccc3cccc(c23)C1=O)NC1CCS(=O)(=O)C1 (stereo unspecified),n,n,n,n,n,n,x,x,x
COc1ccccc1OCC(=O)NNC(=O)Nc1ccccc1,x,n,x,n,x,n,x,x,x
CS(=O)(=O)c1cnc(-c2cccnc2)nc1N,n,n,n,n,n,n,x,x,x
COc1ccc(C(=O)c2c3ccc(OC)cc3[n+]([O-])n2CCCC(N)=O)cc1,x,n,x,n,x,n,x,x,x
Cc1cc(F)ccc1S(=O)(=O)Nc1ccccc1C(=O)Nc1ccccc1-c1nc2ccccc2[nH]1,n,n,134,n,n,n,n,n,n
CCc1ccccc1NC(=O)CSc1nnc(-c2cc(C)[nH]n2)n1N,n,n,n,n,n,n,x,x,x
O=C(CSc1nnc(-c2cccnc2)s1)Nc1cccc(C(=O)O)c1,n,n,158,n,n,n,n,n,n
CC(C)c1ccccc1NCC(=O)N1CCN(Cc2ccccc2)CC1,n,n,n,n,n,n,x,x,x
CC(=O)Nc1nnc(-c2ccccn2)o1,n,n,134,n,n,n,n,n,n
CCN(CC)CCNC(=O)c1ccc(NC(=O)c2cccc(S(=O)(=O)N3CCc4ccccc43)c2)cc1,x,n,x,n,x,x,x,x,x

# High-throughput results as filed in PubChem.
